Measured values published in the supplement of paper PMC7366291.
Structures can show the parent of a compound that is named as a salt.

Each compound was assayed on Danio rerio Tg(wt1b:EGFP) embryo, pronephros (assay: fraction of imaged embryos annotated as normal kidney; higher = less nephrotoxic; extreme values may be limits of the assay). Settings: 25 µM; exposure: 24-48 hpf.
Outline: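 Dechorionated Tg(wt1b:EGFP) zebrafish embryos were exposed in 12-well plates to 25 μM compound in 0.5% DMSO, 5 mM HEPES-buffered E3 with 0.003% PTU, from 24 to 48 hpf at 28.5°C. Tricaine-anaesthetised larvae were oriented dorsally in agarose-filled 96-well plates, and pronephroi were imaged by widefield fluorescence (470 nm, 10 z-slices). Each embryo was manually annotated from maximum projections. The read-out is the fraction of embryos per treatment assigned to the normal-kidney category.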

Row | Compound | fraction of imaged embryos annotated as normal kidney
1 | CCCNC(C)(C)COC(=O)c1ccccc1 [Meprylcaine hydrochloride] | 1
2 | CC(C)NC[C@H](O)COc1ccc(CC(N)=O)cc1 [(S)-(-)-Atenolol] | 0.5
3 | Cc1cc(NS(=O)(=O)c2ccc(N)cc2)no1 [Sulfamethoxazole] | 0.833
4 | CN(C)CCN1C(=O)c2ccccc2N(C)c2ccccc21 [Dibenzepine hydrochloride] | 0.75
5 | COc1cccc2c1C(=O)c1c(O)c3c(c(O)c1C2=O)C[C@@](O)(C(=O)CO)C[C@@H]3O[C@H]1C[C@H](N)[C@@H](O)[C@H](C)O1 [Epirubicin hydrochloride] | 0.75
6 | OCCOCCN1CCN(C2=Nc3ccccc3Sc3ccccc32)CC1 [Quetiapine hemifumarate] | 0.917
7 | O=C(Oc1cccc2cccnc12)c1ccccc1 [Benzoxiquine] | 0.0833
8 | CC(=O)c1ccc2c(c1)N(CCCN(C)C)c1ccccc1S2 [Acetopromazine maleate salt] | 1
9 | O=C1CCc2ccc(OCCCCN3CCN(c4cccc(Cl)c4Cl)CC3)cc2N1 [Aripiprazole] | 1
10 | C[C@]12CCC(=O)C=C1CC[C@@H]1[C@@H]2[C@@H](O)C[C@@]2(C)[C@H]1CC[C@]2(O)C(=O)CO [Hydrocortisone base] | 0.5
11 | O=C1CN2Cc3c(ccc(Cl)c3Cl)N=C2N1 [Anagrelide] | 0.917
12 | N=C(N)NC(=O)c1nc(Cl)c(N)nc1N [Amiloride hydrochloride dihydrate] | 0.583
13 | CNCC(O)c1ccc(O)c(O)c1 (centres undefined) [Racepinephrine hydrochloride] | 0.667
14 | CCCc1nn(C)c2c(=O)[nH]c(-c3cc(S(=O)(=O)N4CCN(C)CC4)ccc3OCC)nc12 [Sildenafil] | 1
15 | C[C@]12CC[C@@H]3c4ccc(OS(=O)(=O)O)cc4CC[C@H]3[C@@H]1CCC2=O [Estropipate] | 0.75
16 | COc1c(O[C@@H]2O[C@H](CO)[C@@H](O)[C@H](O)[C@H]2O)cc2c(c1OC)-c1ccc(SC)c(=O)cc1[C@@H](NC(C)=O)CC2 [Thiocolchicoside] | 0.833
17 | O=C(c1ccccc1)c1ccc2n1CCC2C(=O)O (centres undefined) [Ketorolac tromethamine] | 0.667
18 | CC#C[C@]1(O)CC[C@H]2[C@@H]3CCC4=CC(=O)CCC4=C3[C@@H](c3ccc(N(C)C)cc3)C[C@@]21C [Mifepristone] | 0.75
19 | CN(C)c1cc(NC(=O)CNC(C)(C)C)c(O)c2c1C[C@H]1C[C@H]3[C@H](N(C)C)C(O)=C(C(N)=O)C(=O)[C@@]3(O)C(O)=C1C2=O [Tigecycline] | 0.833
20 | COc1cc([C@@H]2c3cc4c(cc3[C@@H](O[C@@H]3O[C@@H]5CO[C@@H](C)O[C@H]5[C@H](O)[C@H]3O)[C@H]3COC(=O)[C@H]23)OCO4)cc(OC)c1O [Etoposide] | 0.75

Row | Compound | fraction of imaged embryos annotated as normal kidney
21 | CC1(C)O[C@@H]2C[C@H]3[C@@H]4C[C@H](F)C5=CC(=O)CC[C@]5(C)[C@H]4[C@@H](O)C[C@]3(C)[C@]2(C(=O)CO)O1 [Flurandrenolide] | 0.333
22 | CN(C)CCOC1=Cc2ccccc2Sc2ccc(Cl)cc21 [Zotepine] | 0.75
23 | CS(=O)(=O)Nc1ccc([N+](=O)[O-])cc1Oc1ccccc1 [Nimesulide] | 0
24 | CC1(C)O[C@@H]2C[C@H]3[C@@H]4CCC5=CC(=O)CC[C@]5(C)[C@@]4(F)[C@@H](O)C[C@]3(C)[C@]2(C(=O)CCl)O1 [Halcinonide] | 0.333
25 | CN(Cc1cnc2nc(N)nc(N)c2n1)c1ccc(C(=O)N[C@@H](CCC(=O)O)C(=O)O)cc1 (racemic) [Amethopterin (R,S)] | 0.75
26 | CC(=O)Oc1ccccc1C(=O)O [Acetylsalicylic acid] | 0.917
27 | CCN(CC)CCCC(C)Nc1c2ccc(Cl)cc2nc2ccc(OC)cc12 (centres undefined) [Quinacrine dihydrochloride hydrate] | 0.75
28 | CCCOc1ccc2[nH]c(NC(=O)OC)nc2c1 [Oxibendazol] | 0
29 | O=C(O)CN(CCN(CC(=O)O)CC(=O)O)CCN(CC(=O)O)CC(=O)O [Pentetic acid] | 0.917
30 | CN(Cc1cnc2nc(N)nc(N)c2n1)c1ccc(C(=O)N[C@@H](CCC(=O)O)C(=O)O)cc1 [Methotrexate] | 0.917
31 | CN1CCC[C@@H]1CCO[C@](C)(c1ccccc1)c1ccc(Cl)cc1 [Clemastine fumarate] | 0.818
32 | OCCN1CCN(CCCN2c3ccccc3Sc3ccc(C(F)(F)F)cc32)CC1 [Fluphenazine dihydrochloride] | 0.833
33 | CN1CCN(CC(=O)N2c3ccccc3C(=O)Nc3cccnc32)CC1 [Pirenzepine dihydrochloride] | 0.75
34 | CN(C)CCCOc1nn(Cc2ccccc2)c2ccccc12 [Benzydamine hydrochloride] | 1
35 | CCN(Cc1ccncc1)C(=O)C(CO)c1ccccc1 (centres undefined) [Tropicamide] | 0.75
36 | O=C1CCC(N2C(=O)c3ccccc3C2=O)C(=O)N1 (centres undefined) [Thalidomide] | 0.917
37 | O=C(O)c1cn(C2CC2)c2cc(N3CCNCC3)c(F)cc2c1=O [Ciprofloxacin hydrochloride monohydrate] | 0.833
38 | CC(C)(O/N=C(\C(=O)N[C@@H]1C(=O)N2C(C(=O)[O-])=C(C[n+]3ccccc3)CS[C@H]12)c1csc(N)n1)C(=O)O [Ceftazidime pentahydrate] | 1
39 | c1ccc(C2CN3CCSC3=N2)cc1 (centres undefined) [Tetramisole hydrochloride] | 0.75
